Screening results (PubChem BioAssay)
697 NFkB inh: inhibitors of the PMA/ionomycin-induced NF-kB reporter in 697 B cells. 697 B-cell NF-kB luciferase reporter, 16 h. inhibition, % at 4 µM. hit rate 0.33% among 330,000; in the data active = inhibition above about 35%
ANO1 block: blocks the mouse calcium-activated chloride channel TMEM16A; HEK293 TMEM16A/YFP iodide influx fluorescence, ionomycin; hit rate 1.2% among 310,000; Q8BHY3; normalized B-score (activity score, 25-100; higher = stronger inhibition) at 10 µM;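 active = ratio plate-corrected score three or more library SD toward inhibition, starting fluorescence score within five deviations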;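 also: score derived from kinetic fluorescence span divided by baseline fluorescence per well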
KLF5 inh: kruppel-like factor 5 inhibition. DLD-1 KLF5 promoter-luciferase reporter, luminescence. inhibition, % at 5 µM. hit rate 0.23% among 290,000;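 active = inhibition above a per-plate limit of that plate's mean compound inhibition plus 3 SD, cut at about 60% in these data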;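 also: 0% = DMSO wells and 100% = LY294002 at 200 µM; higher means less KLF5 promoter-driven luciferase light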
Jurkat NFkB inh: inhibitors of the PMA/ionomycin-induced NF-kB reporter in Jurkat cells; PMA/ionomycin-induced NF-kB luciferase reporter, luminescence; inhibition, % at 4 µM; hit rate 0.53% among 330,000; in the data active = inhibition above about 50%
TMEM16A act: activates or potentiates the mouse TMEM16A chloride channel; Q8BHY3; B-score at 10 µM; HEK293 TMEM16A/YFP-H148Q/I152L, iodide quench fluorescence; stronger effect = lower value; hit rate 0.3% among 340,000;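 active = fluorescence-ratio B-score plate-corrected deviation score at least 3 library SD below zero, with starting fluorescence score within 5 deviations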;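 also: channel opened by trigger with iodide after compound preincubation; score built on the fluorescence ratio of max minus min over baseline; more negative score means more quench and so TMEM16A activation or potentiation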
aSyn 5UTR inh: MLPCN primary screen, SNCA 5' untranslated region. alpha-synuclein 5'UTR reporter, inhibitor activity. inhibition, % (tested at 7.5 µM). hit rate 0.82% among 300,000. AID 1813; in the data active = inhibition above about 60%; inconclusive = no clear call, values can overlap the other calls;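 also: H4 neuroglioblastoma cells stably carrying SNCA 5'UTR luciferase fusion; 0% = DMSO wells and 100% = positive control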
Jurkat NFkB conf: inhibitors of the PMA/ionomycin-induced NF-kB reporter in Jurkat cells, retest. shares compounds with Jurkat NFkB inh. Jurkat NF-kB luciferase, 16 h. inhibition, % at 4 µM. hit rate 27% among 2,700. AID 435020;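 active = inhibition reaching about 45% at 4 µM in either replicate, limit read from the data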;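 also: plate controls were PMA/ionomycin stimulated DMSO wells for no effect and unstimulated DMSO wells for full effect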
The depositor's hits bear a star; i = inactive; u = inconclusive; x = no result shown. Only some compounds are listed: those with a hit (about 2.5% of all), similar ones and a draw of the others.

SMILES | 697 NFkB inh | ANO1 block | KLF5 inh | Jurkat NFkB inh | TMEM16A act | aSyn 5UTR inh | Jurkat NFkB conf
Cc1occc1C(=O)N/N=C/c1ccc(-c2ccccc2)cc1 | -239 | i | -15 | -206 | i | -29 | -72
O=S(=O)(c1ccc(Cl)cc1)c1snnc1-c1ccccc1 | -96 | i | 8 | 53* | i | 116* | 12
CCCCN(CC)S(=O)(=O)c1ccc(C(=O)Nc2nnc(COC)o2)cc1 | 3 | i | -3 | 13 | i | 8 | x
CNC(=O)C1CC(=O)N(c2ccc(OCC(=O)NCc3ccccc3)cc2)C1 (configuration not stated) | -19 | i | 13 | -8 | i | -15 | x
COc1nc(C)ccc1-c1noc(-c2ccco2)n1 | -158 | i | -158 | -171 | i | -124 | -105
CCN(C(=O)CN1CCN(c2ccccc2O)CC1)c1c(N)n(Cc2ccccc2)c(=O)[nH]c1=O | -2 | i | 0 | -14 | i | -19 | x
Cc1cc(Cl)c2oc(C(=O)N3CCN(c4ccncc4)CC3)c(C)c2c1 | -50 | i | -24 | 61* | i | 90* | 15
O=C(CCN1C(=O)c2ccccc2S1(=O)=O)NCc1ccccc1Cl | -16 | x | x | 0 | i | 9 | x
CCOC(=O)C1=C(C2=CCCCC2)c2ccc(OC)cc2N(S(=O)(=O)C(F)(F)F)C1C(=O)OCC (configuration not stated) | -5 | x | x | x | i | x | x
COc1ccc(-c2ccc3oc(-c4ccc(OC)cc4)c(C#CCO)c3c2)cc1 | -39 | i | x | 73* | i | -23 | 57*
CNC(=O)C(C)Sc1ccc(S(=O)(=O)N2CCOCC2)cn1 (configuration not stated) | 6 | x | x | 11 | i | x | x
COc1cc(/C=N/NS(=O)(=O)c2ccc(C)cc2)ccc1OCc1cccc(C(=O)O)c1 | 23 | i | 34 | 62* | i | 90* | 13
CC(C)CC1NC(=O)c2cc(Cl)ccc2-n2c1nc1cc(F)ccc1c2=O (configuration not stated) | 3 | x | x | 5 | x | x | x
COc1ccc(C(=O)NNC(=O)c2ccc3ccccc3c2)cc1 | x | x | x | x | i | x | x
COc1ccc(OCC(=O)Nc2ccc(OC)c(S(=O)(=O)N3CCCCC3)c2)cc1 | -36 | i | x | 50* | i | -96 | 19
C=CCOC1=CS(=O)(=O)N(Cc2ccc(Br)cc2)c2ccc(Br)cc21 | 16 | x | x | x | x | x | x
COCCN(C(=O)Nc1ccccc1OC)c1nc2ccccc2s1 | -19 | i | -28 | 0 | i | -1 | x
Cc1ccc(/C=C/c2ccc(N(C)C)cc2)[n+](C)c1 | 26 | i | -7 | 68* | i | 19 | 41
Cc1cc(NCCN2CCOCC2)n2ncc(-c3ccccc3)c2n1 | -139 | i | -93 | -179 | i | -62 | -88
CC(=O)Nc1cccc(NC(=O)CSc2nnc3ccc(-c4cccnc4)nn23)c1 | 1 | i | x | 2 | i | 1 | x
Cc1cc(-n2c(C)cc(C(=O)CSc3ncnc4ccccc34)c2C)no1 | 33 | i | -7 | 56* | i | -40 | 41
Brc1ccc(-c2nnc(Cc3ccccc3)o2)cc1 | -86 | i | -64 | -69 | i | -169 | x
O=C(Nc1cc(Cl)ccc1-n1cncn1)c1ccc([N+](=O)[O-])o1 | -4 | i | x | 11 | i | -70 | x
O=C(c1cnc(Cl)c(Cl)c1)N1CCN(S(=O)(=O)c2ccc3ccccc3c2)CC1 | -3 | x | x | 10 | i | x | x
Cc1cccc(OCCSc2nc3ncnc(N)c3[nH]2)c1 | 13 | i | -3 | 7 | i | -1 | x
SMILES | 697 NFkB inh | ANO1 block | KLF5 inh | Jurkat NFkB inh | TMEM16A act | aSyn 5UTR inh | Jurkat NFkB conf
O=C1C(c2cc(=O)c3ccccc3[nH]2)=C(O)c2ccccc21 | -115 | i | -172 | -53 | i | -118 | x
CCc1cc2cc(C(=O)Nc3ccccc3F)sc2s1 | 2 | i | -48 | -218 | i | -134 | -104
CSc1nccc(N/N=C/c2ccccc2)n1 | -136 | i | -183 | -160 | i | -158 | -67
O=C1CC(C(=O)N2CCc3ccccc32)CN1c1cccc(C(F)(F)F)c1 (configuration not stated) | 7 | x | x | 7 | i | x | x
COc1cccc(/C=C/C(=O)Nc2ccc3c(c2)OCCO3)c1OC | -52 | i | 29 | -183 | i | -23 | -108
CCCCCc1ccc(-c2cn(CCc3c[nH]c4ccccc34)nn2)cc1 | -64 | i | 7 | 56* | i | -18 | 14
Cc1cc(C(F)(F)F)n(-c2nc(C(=O)Nc3ccccc3Oc3ccccc3)cs2)n1 | x | x | -10 | x | x | x | x
CCOc1cc(S(=O)(=O)NCc2ccc(OC)cc2)c(OCC)cc1-n1cnnn1 | -27 | i | -15 | 57* | i | 24 | 12
COc1cc(C2C(C#N)=C(N)Oc3cc(O)ccc32)cc2c1OCO2 (configuration not stated) | 9 | i | -22 | 15 | i | -29 | x
COc1ccc(NS(=O)(=O)c2cc(NC(=O)c3sccc3C)ccc2N2CCOCC2)cc1 | -11 | i | -22 | 50* | i | -43 | 2
COc1ccc(CNC(=O)C2CCN(C(=O)Cc3ccccc3)CC2)cc1 | 11 | i | -12 | -11 | i | -3 | x
O=C(CSc1ccccc1F)NCC1(N2CCCCC2)CCCCC1 | 11 | x | x | -1 | i | x | x
Fc1cccc(NC(=S)NCCc2ccccc2)c1 | -17 | i | -26 | -14 | i | -71 | x
O=C(CCCCCCC(=O)NCc1ccccc1)NCc1ccccc1 | 12 | i | -28 | 10 | i | -12 | x
Nc1ccc(-c2nc3cc(N)ccc3s2)cc1 | -94 | i | -188 | -174 | i | x | -42
COc1cc2c(cc1NC(=O)CCC(=O)O)oc1ccccc12 | -18 | i | 6 | -8 | i | -11 | x
CCOc1ccc(S(=O)(=O)N2CCC(C(=O)NC3CCCCC3)CC2)cc1 | 21 | i | -17 | 20 | i | 11 | x
Cc1ccc2[nH]c(=O)c3cc(C(=O)NC(C)C)sc3c2c1 | 17 | i | -57 | -4 | i | -53 | x
CCN(CC)S(=O)(=O)c1ccc(N2CCN(C)CC2)c(NC(=O)Nc2ccc(C)cc2)c1 | -46 | i | -22 | -70 | i | -27 | x
CCOC(=O)c1ccc(Nc2nc(N)c3cc(OC)c(OC)cc3n2)cc1 | 30 | i | -48 | 74* | i | -104 | 90*
O=C(Nc1cccnc1)C(Cc1ccccc1)n1cccc1 (configuration not stated) | 2 | i | -35 | 0 | i | -32 | x
COc1cccc(Cn2c(-c3nonc3N)nc3ccccc32)c1 | -19 | i | -38 | 51* | i | 96* | 34
C#CC[N+](C)(C)CCCCCCCCCCCC | 30 | i | 24 | 71* | i | 77* | 52*
